RAM network inh – blocks the yeast RAM network. S. cerevisiae dse1pr::URA3 reporter, 5-FOA growth OD615, 2 d; analog-sensitive cbk1-as2 kinase mutant strain. inhibition, % at 50 µM. actives 1.8% (n = 190,000). AID 868;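 active means inhibition above a set limit, 3 SD over mean compound inhibition, cut at about 8.4% in these data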;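 further: inhibition rescues growth on 5-FOA so higher OD means more RAM inhibition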
KCC2 mod – KCC2 (human) Cl- transport modulation; B-score of Tl+ flux slope (higher = more flux/activation; lower = inhibition) at 10 µM; AID 1456; Q9H2X9; actives 2.2% (n = 190,000); KCC2 cells, thallium flux FluoZin-2 fluorescence;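 active means thallium flux slope and its plate-corrected score both differing from the plate sample mean at a set confidence after two filtering rounds, in either direction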;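 further: slope of fluorescence scaled to starting intensity during 10 to 20 s after thallium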
S1P4 antagonist – blocks the human S1P4 receptor; S1P4-expressing cells, antagonist mode, reporter read-out; inhibition, % at 4.98 µM; actives 0.26% (n = 220,000); AID 1510; in the data active means inhibition above about 29%
Target sequence (O95977 whole entry, looked up): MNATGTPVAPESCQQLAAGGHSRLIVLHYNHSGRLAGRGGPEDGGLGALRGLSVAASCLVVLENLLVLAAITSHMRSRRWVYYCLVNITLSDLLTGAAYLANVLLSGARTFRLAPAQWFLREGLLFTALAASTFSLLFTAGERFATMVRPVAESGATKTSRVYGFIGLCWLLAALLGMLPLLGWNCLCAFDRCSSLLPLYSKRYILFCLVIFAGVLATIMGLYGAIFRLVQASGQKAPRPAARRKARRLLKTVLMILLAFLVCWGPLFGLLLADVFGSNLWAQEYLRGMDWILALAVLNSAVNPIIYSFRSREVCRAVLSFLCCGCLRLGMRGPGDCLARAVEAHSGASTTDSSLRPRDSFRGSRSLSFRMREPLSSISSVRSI
S1P3 antagonist – S1P3 (human) receptor antagonism. inhibition, % at 4.98 µM. CHO S1P3 NFAT-BLA reporter, FRET fluorescence, antagonist mode. Q99500. actives 0.27% (n = 170,000);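 active means inhibition above the plate cutoff, the mean inhibition of test wells on that plate plus 3 SD, cut at about 28% in these data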;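 further: cells challenged with S1P at its EC80 of 0.8 µM; blue over green emission ratio from cleaved BLA substrate after 4 h stimulation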
S1P4 agonist – activates the human S1P4 receptor; AID 1509; activation, % at 4.98 µM; O95977; S1P4-expressing cell line, agonist reporter assay; actives 0.35% (n = 220,000); in the data active means activation above about 11%
ROMK mod – modulates human ROMK potassium channel activity; B-score at 10 µM; P48048; actives 2% (n = 130,000); Tet-inducible ROMK, thallium flux fluorescence; actives lie on both sides;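 active means signal ratio slope over the read window, or its plate-corrected B-score, at least 3 SD from the plate mean, either direction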;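 further: B-score of the F/F0 ratio slope over 7 to 12 s after thallium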
KCC2 sec1 – confirmation of human KCC2 transport modulators. shares compounds with KCC2 mod. HEK293-KCC2, thallium flux, FluoZin2 fluorescence; stronger effect = higher value. normalised thallium flux (F/F0 slope) at 10 µM. actives 15% (n = 3,700). AID 1713;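 active means thallium flux slope above the same plate's solvent-only control mean plus 3 SD; inconclusive means the two replicate wells disagree; inactive means no significant difference from solvent-only control wells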
KCC2 bumet counter – thallium flux persisting under bumetanide in KCC2 cells, counter-screen secondary assay; shares compounds with KCC2 mod; normalized thallium flux at 10 µM; HEK293-KCC2 + bumetanide/ouabain, thallium flux FluoZin2; stronger effect = higher value; actives 49% (n = 3,700);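 active means thallium entry rate above the same plate's blocked-transporter control wells by more than 3 SD; inconclusive means the two repeat wells disagree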;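 further: raw slope of fluorescence over initial fluorescence between 10 and 20 s after thallium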
KCC2 sec2 – confirmation of human KCC2 transport modulators; shares compounds with KCC2 mod; HEK293-KCC2, thallium flux FluoZin2 fluorescence; actives lie on both sides; F/F0 rise rate, 10–20 s post-thallium; normalized thallium flux at 10 µM; actives 23% (n = 3,700); AID 1715;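 active means thallium flux slope more than 3 SD above or below the plate's solvent-only control mean, mostly below; inconclusive means the two repeat wells disagreed; inactive means no significant shift from solvent-only controls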
HEK293 Tl flux – acts in parental HEK cells, KCC2 counter-screen; shares compounds with KCC2 mod; HEK293 parental cells, thallium flux FluoZin2, ouabain; baseline-ratio fluorescence slope, 10–20 s after thallium; actives 46% (n = 3,700); thallium flux rate (normalised fluorescence) at 10 µM;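 active means thallium flux rate significantly above the same plate's solvent-only control wells, beyond their mean plus 3 SD; inconclusive means the two replicate wells gave conflicting results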
KCC2 ouabain – modulates human KCC2 on retest with ouabain; shares compounds with KCC2 mod; HEK293-KCC2, thallium flux FluoZin2 fluorescence; bidirectional: low = inhibitor, high = activator; raw Tl+ flux slope (below DMSO = inhibition, above = activation) at 10 µM; actives 48% (n = 3,700); AID 1717;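 active means thallium flux slope beyond 3 SD from same-plate DMSO control mean in most replicates, usually higher, sometimes lower; inconclusive means repeat tests gave conflicting results; inactive means no significant difference from controls in most replicates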;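 further: slope of initial-normalized fluorescence between seconds 10 and 20 after thallium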
HEK293 Tl flux2 – parental HEK flux effect, counter-screen 2 | actives 33% (n = 3,700) | HEK293 parental, thallium flux FluoZin-2 fluorescence slope | AID 1718 | thallium flux slope at 10 µM | shares compounds with KCC2 mod;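 active means thallium flux slope above the same plate's solvent-control mean plus 3 SD in both duplicate wells; inconclusive means duplicate wells that disagreed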;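 further: run without ouabain in cells lacking the KCC2 cotransporter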
Of the large screens only hits and unclear results are named; the others gave an inactive call (follow-up assays come after a bar, where shown). An excerpt weighted towards active compounds, which were near 5.1% of everything screened.

CC(=O)NCCCc1nc2ccccc2n1Cc1cc(C)ccc1C	none
O=C(CNc1n[nH]c(=O)[nH]c1=O)N/N=C/C=C/c1ccccc1	none (no result: RAM network inh)
CCOC(=O)CNC(=O)C(Cc1ccccc1)NC(=O)OCc1ccccc1 (stereo unspecified)	KCC2 mod -5.51 | KCC2 sec1 inactive | KCC2 bumet counter inactive | KCC2 sec2 0.0251 | HEK293 Tl flux inactive | KCC2 ouabain inconclusive | HEK293 Tl flux2 inactive
O=C(O)CCNc1cc2ccccc2cc1C(=O)O	KCC2 mod 5.55 (no result: ROMK mod) | KCC2 sec1 inactive | KCC2 bumet counter inactive | KCC2 sec2 inactive | HEK293 Tl flux inactive | KCC2 ouabain inactive | HEK293 Tl flux2 inactive
O=C(NN1C(=O)/C(=C/c2cccs2)SC1=S)c1ccncc1	none (no result: RAM network inh, ROMK mod)
CCN(CC)S(=O)(=O)c1ccc(Cc2ncc(C(F)(F)F)cc2Cl)s1	none (no result: KCC2 mod, S1P3 antagonist)
COc1ccccc1NC(=O)COC(=O)/C=C/c1ccccc1[N+](=O)[O-]	none
CC1c2ccccc2N(NC(=O)Cc2ccccc2)C1C (stereo unspecified)	none (no result: RAM network inh, ROMK mod)
Cc1ccccc1C(=O)N1CCN(c2ccc(NC(=S)NC(=O)c3cccs3)cc2)CC1	none | KCC2 sec1 inactive | KCC2 bumet counter 0.0146 | KCC2 sec2 inactive | HEK293 Tl flux inactive | KCC2 ouabain inactive | HEK293 Tl flux2 inactive
CCOC(=O)c1ccc(NC(=O)C(C)Sc2nc(O)c(-c3ccccc3)c(=O)[nH]2)cc1 (stereo unspecified)	none
O=C(CCCNC(=O)/C(=C/c1ccc(F)cc1)NC(=O)c1ccccc1)OCc1ccccc1	KCC2 mod -3.2 (no result: ROMK mod) | KCC2 sec1 inactive | KCC2 bumet counter inactive | KCC2 sec2 inactive | HEK293 Tl flux inactive | KCC2 ouabain 0.0178 | HEK293 Tl flux2 inactive
COc1ccc(N2CCN(CCCn3c(=S)[nH]c4ncccc4c3=O)CC2)cc1	KCC2 mod 8.91 (no result: S1P3 antagonist) | KCC2 sec1 inactive | KCC2 bumet counter 0.0316 | KCC2 sec2 inactive | HEK293 Tl flux 0.0202 | KCC2 ouabain 0.031 | HEK293 Tl flux2 0.0178
NC(=S)N/N=C\c1c(OCc2ccccc2Cl)ccc2ccccc12	none
C/C(=N\NC(=O)CCn1nnc2ccccc21)c1ccco1	none (no result: RAM network inh, ROMK mod)
Cc1ccc(C)c2sc(NC(=O)c3nc4ccccc4s3)nc12	KCC2 mod 60 | KCC2 sec1 0.014 | KCC2 bumet counter 0.033 | KCC2 sec2 inactive | HEK293 Tl flux 0.059 | KCC2 ouabain 0.036 | HEK293 Tl flux2 0.015
CC(C)NC(=O)c1nn2c(C(F)(F)F)cc(-c3ccco3)nc2c1Cl	none
C=CCN(CC=C)C(=O)Nc1cc(OC)ccc1OC	none (no result: RAM network inh, ROMK mod)
CCn1cc(C(=O)N2CCN(c3ccc(OC)cc3)CC2)c2cc(OC)c(OC)cc2c1=O	none

Source: PubChem
